More than one record can exist for a structure, and the calls need not agree. Calls of active or inactive are those of the source. How the source made its calls: active means hit-call score of the fitted dose curve at least 0.9, where 1 is the maximum; inactive means score below 0.9.
Target: Signal transducer and activator of transcription 3 (Homo sapiens) (UniProt P40763)
Test: ATG_STAT3_CIS: Attagene CIS-FACTORIAL HepG2 Assay for human Signal Transducer and Activator of Transcription 3 (STAT3) (AID 2282963)
Details: HepG2, Attagene cis-factorial STAT3 reporter transcription; actives raise or lower the signal
Experimental: ATG_CIS is a cell-based, multiplexed-readout assay that uses HepG2, a human liver cell line, with measurements taken at 24 hours after chemical dosing in a 24-well plate.ATG_STAT3_CIS is one of 52 assay component(s) measured or calculated from the ATG_CIS assay. It is designed to make measurements of mRNA induction, a form of inducible reporter, as detected with fluorescence intensity signals by Reverse transcription polymerase chain reaction (RT-PCR) and Capillary electrophoresis technology.Data from the assay component ATG_STAT3_CIS was analyzed into 1 assay endpoint. This assay endpoint, ATG_STAT3_CIS, was analyzed with bidirectional fitting relative to DMSO as the negative control and baseline of activity. Using a type of inducible reporter, measures of mRNA for gain or loss-of-signal activity can be used to understand the reporter gene at the transcription factor-level as they relate to the gene STAT3. Furthermore, this assay endpoint can be referred to as a primary readout, because this assay has produced multiple assay endpoints where this one serves a reporter gene function. To generalize the intended target to other relatable targets, this assay endpoint is annotated to the dna binding intended target family, where the subfamily is stat protein.
Human liver HepG2 cells are transiently transfected with multiple reporter transcription units (MRTUs) in 6-well plates using FuGene 6 reagent (Roche; 3 ml FuGene/1 mg DNA). The MRTU constructs are regulated by a cis-regulating element (promoter). […] A major difference between the CIS and TRANS system is that in CIS activities of endogenous TFs are measured, whereas the TRANS assay evaluates changes in activities of exogenous, chimeric NR-Gal4 proteins. […] At the end of 24 hour incubation, total RNA was isolated using TriZol reagent (Invitrogen). The isolated RNA is then reverse-transcribed using oligo(dT) primer and Mo-MLV reverse transcriptase (Invitrogen) with DNAse I (Ambion) treatment for 30 min. The one-tenth of the produced cDNA was amplified by PCR using Taq DNA polymerase (Invitrogen) and two reporter sequence-specific primers. The PCR products were fluorescently labeled by primer extension with 6-arboxyfluorescein (6-FAM) 5'-labeled reporter sequence-specific primer (2 min at 95 C, 20 s at 68 C and 10 min at 72 C) and these products were digested with 5U of HpaI (New England Biolabs) for 2h at 37 C. The fragments were purified using Qiaquick PCR columns (Qiagen), analyzed on an ABI 3130xL genetic analyzer (Applied Biosystems) with peak positions identified by using a set of X-rhodamine (ROX)-labeled MapMarker1000 molecular weight standards (BioVentures). The raw capillary electrophoresis data was processed using Attagraph software (Attagene).

Sequence of Signal transducer and activator of transcription 3 (Homo sapiens) (P40763 whole entry, looked up): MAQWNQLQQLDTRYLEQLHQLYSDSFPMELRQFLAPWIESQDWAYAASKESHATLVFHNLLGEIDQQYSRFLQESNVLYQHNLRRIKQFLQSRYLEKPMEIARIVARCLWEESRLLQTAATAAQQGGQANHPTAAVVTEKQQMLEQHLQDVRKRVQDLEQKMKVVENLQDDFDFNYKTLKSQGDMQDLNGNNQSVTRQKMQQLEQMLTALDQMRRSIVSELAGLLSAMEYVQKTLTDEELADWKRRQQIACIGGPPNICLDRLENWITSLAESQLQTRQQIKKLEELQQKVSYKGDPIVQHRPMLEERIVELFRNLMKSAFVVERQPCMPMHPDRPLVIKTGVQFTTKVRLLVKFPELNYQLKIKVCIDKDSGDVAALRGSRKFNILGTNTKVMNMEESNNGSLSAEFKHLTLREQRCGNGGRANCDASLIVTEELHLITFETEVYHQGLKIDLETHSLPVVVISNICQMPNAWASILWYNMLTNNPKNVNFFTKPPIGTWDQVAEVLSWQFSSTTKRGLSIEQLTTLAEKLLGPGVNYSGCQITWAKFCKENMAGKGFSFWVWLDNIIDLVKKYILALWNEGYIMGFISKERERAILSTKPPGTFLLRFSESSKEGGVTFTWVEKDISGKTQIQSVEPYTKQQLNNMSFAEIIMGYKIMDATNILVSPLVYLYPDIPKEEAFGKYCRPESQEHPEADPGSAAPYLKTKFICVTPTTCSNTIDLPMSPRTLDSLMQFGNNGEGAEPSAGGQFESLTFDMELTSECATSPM

| SMILES | outcome | AC50 |
| --- | --- | --- |
| CC(=[OH+])/C=C(/C)[O-].CC(=[OH+])/C=C(/C)[O-].CC(=[OH+])/C=C(/C)[O-].[Al] | inactive |  |
| c1ccc(N=NNc2ccccc2)cc1 | inactive |  |
| COc1cccc(C=O)c1 | inactive |  |
| O=P(O)(O)CN(CP(=O)(O)O)CP(=O)(O)O | inactive |  |
| CCCCP(CCCC)CCCC | inactive |  |
| [O-][Cl+2]([O-])O | inactive |  |
| NNC(=S)NN | inactive |  |
| CC(C#N)CCC#N (stereo not given) | inactive |  |
| CC(C)c1ccc(CO)cc1 | inactive |  |
| COP(=O)(OC)OC | inactive |  |
| Cc1ccccc1C(=O)Nc1cccc(OC(C)C)c1 | inactive |  |
| CC(C)C1CCC(Cc2ccc(Cl)cc2)C1(O)Cn1cncn1 (stereo not given) | inactive |  |
| CC1(C)Cc2cccc(O)c2O1 | inactive |  |
| Cc1ccc(N)cc1Cl | inactive |  |
| O=S(=O)(c1ccc(Cl)cc1)c1ccc(Cl)cc1 | inactive |  |
| C[C@@H](Oc1ccc(Cl)cc1Cl)C(=O)O | inactive |  |
| Oc1c(I)cc(I)cc1I | inactive |  |
| N#Cc1ccccn1 | inactive |  |
| O=C1C2(Cl)C3(Cl)C4(Cl)C(Cl)(Cl)C5(Cl)C3(Cl)C1(Cl)C5(Cl)C24Cl (stereo not given) | inactive | 5.58 µM (active) |
| CCC[CH2][Sn]([CH2]CCC)([CH2]CCC)[O]C(=O)c1ccccc1 | inactive |  |

| SMILES | outcome | AC50 |
| --- | --- | --- |
| Clc1nc(Cl)nc(Cl)n1 | inactive |  |
| ClCCBr | inactive |  |
| O=C/C=C/c1ccccc1 | inactive |  |
| C(=NC1CCCCC1)=NC1CCCCC1 | inactive |  |
| Nc1ccc(-c2ccc(N)c(Cl)c2)cc1Cl | inactive |  |
| CC(Br)C(=O)O (stereo not given) | inactive |  |
| C[C@@H]1C[C@@H]([C@H](O)CC2CC(=O)NC(=O)C2)C(=O)[C@@H](C)C1 | inactive |  |
| COP(=O)(OC)O/C(=C\Cl)c1cc(Cl)c(Cl)cc1Cl | inactive |  |
| N#CCCO | inactive |  |
| COS(=O)(=O)c1ccc(C)cc1 | inactive |  |
| O=C(c1ccccc1)C(Cl)Cl | inactive |  |
| CC(C)(C)c1cc(O)ccc1O | inactive |  |
| O=C(O)C(Cl)(Cl)Cl | inactive |  |
| Cl/C=C/Cl | inactive |  |
| O=C(NCO)NCO | inactive |  |
| O=C(OC1CCCCC1)c1ccccc1C(=O)OC1CCCCC1 | inactive |  |
| C=CCc1ccc(OC)cc1 | inactive |  |
| CCOP(=S)(OCC)Oc1nc(Cl)c(Cl)cc1Cl | inactive |  |
| CCc1ccccc1N | inactive |  |
